Data from PubChem BioAssay.
The source made the active and inactive calls.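 The calls were made as follows, unless noted: active = visual image review flags a hit and inhibition of aggregation exceeds 20%; inconclusive = visual hit but inhibition at or below 20%; inactive = no hit on visual image review.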

Tests used:
[1] = inhibitors of TNFa-induced NFkB p65 translocation, primary screen, imaging, HUVEC, MLSMR starter and 10KST1 sets (AID 438;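 active = inhibition above 20% together with a positive visual image hit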;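 also: compound added about 3h40 before a 20 min TNFalpha stimulation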;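 as to inhibition: signal is the nuclear over cytoplasmic p65 intensity ratio per well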); conditions: HUVEC TNFa-induced p65 nuclear translocation; cell count: measured here: nuclei count (cytotoxicity indicator), at 2.08 µM; inhibition: at 2 µM, stronger effect = higher value, 0% TNFa-plus-vehicle, 100% no-TNFa wells
[2] = reduction of polyQ htt aggregates in cells – imaging, exon1htt(103Q)mCFP cells, high-content imaging, primary screen (AID 483); conditions: exon1htt(103Q)mCFP cell line, aggregate imaging, at 2 µM; inhibition of aggregation: stronger effect = higher value; nuclei count: measured here: cell count, toxicity;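 also: compound exposure lasted 3 days before fixation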;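 as to nuclei count: percent of the per-plate median nuclei count of sample wells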
[3] = endothelial E-selectin expression blockers – imaging, HUVEC, immunofluorescence, MLSMR starter and 10KST1 sets, primary screen (AID 487;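 active = visually confirmed hit in the image check and inhibition above 20%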;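 as to inhibition: signal is fraction of cell area covered by stained E-selectin grains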;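 as to nuclei count: 100% = median nuclei count of all wells on the same plate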); conditions: HUVEC TNFalpha-induced E-selectin immunofluorescence imaging, at 2 µM; inhibition: stronger effect = higher value; nuclei count: measured here: cell number, toxicity
[4] = biological target: Voltage-gated potassium channel subunit beta-2 (Rattus norvegicus) (UniProt P62483); experiment: inhibitors of rat Kvbeta2 reductase activity – biochemical, NADPH fluorescence, primary screen (AID 622;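 active = fluorescence slope higher than the sample average by over 3 SD, cut at about -0.22 in these data, passing the limit was not always enough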;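 also: slope of raw intensity against log time taken from 70 to 1610 s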); conditions: recombinant KvBeta, 4-cyanobenzaldehyde reduction, at 10 µM, stronger effect = higher value
Voltage-gated potassium channel subunit beta-2 (Rattus norvegicus), sequence (P62483 whole entry, looked up): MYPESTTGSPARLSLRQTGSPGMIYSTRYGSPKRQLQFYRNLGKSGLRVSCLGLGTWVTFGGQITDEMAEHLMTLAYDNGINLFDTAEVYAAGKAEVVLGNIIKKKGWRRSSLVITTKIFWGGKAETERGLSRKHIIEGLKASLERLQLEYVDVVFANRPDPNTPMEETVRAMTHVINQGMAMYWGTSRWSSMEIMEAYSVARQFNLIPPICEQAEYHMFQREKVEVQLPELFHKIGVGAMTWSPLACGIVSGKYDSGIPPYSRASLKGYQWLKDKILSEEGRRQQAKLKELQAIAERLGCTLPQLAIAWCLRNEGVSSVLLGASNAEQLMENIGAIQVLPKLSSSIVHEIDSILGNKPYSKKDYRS

[5] = biological target: Voltage-gated potassium channel subunit beta-2 (Rattus norvegicus) (UniProt P62483); experiment: enhancers of rat Kvbeta2 NADPH turnover – biochemical, NADPH fluorescence, primary screen (AID 623;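 active = NADPH fluorescence slope more negative than the mean of all samples by about 3 SD, 99.7% confidence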;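 also: fluorescence intensity change per second fitted from 20 to 320 s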); conditions: Recombinant KvBeta, NADPH fluorescence decrease slope, 10 min; at 10 µM; stronger effect = lower value
[6] = biological target: Alpha-2C adrenergic receptor (Homo sapiens) (UniProt P18825); experiment: compounds altering alpha2C-coupled GIRK flux – cell-based, HEK293 alpha2C/GIRK1/2, thallium flux, primary screen (AID 624;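 active = fluorescence slope after compound addition differing from the mean of all screened samples at 99.7% confidence, in either direction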;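 also: slope of fluorescence ratio to pre-addition baseline per second over 15 to 24 s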); conditions: thallium flux BTC fluorescence, at 10 µM, actives lie on both sides
Alpha-2C adrenergic receptor (Homo sapiens), sequence (P18825 whole entry, looked up): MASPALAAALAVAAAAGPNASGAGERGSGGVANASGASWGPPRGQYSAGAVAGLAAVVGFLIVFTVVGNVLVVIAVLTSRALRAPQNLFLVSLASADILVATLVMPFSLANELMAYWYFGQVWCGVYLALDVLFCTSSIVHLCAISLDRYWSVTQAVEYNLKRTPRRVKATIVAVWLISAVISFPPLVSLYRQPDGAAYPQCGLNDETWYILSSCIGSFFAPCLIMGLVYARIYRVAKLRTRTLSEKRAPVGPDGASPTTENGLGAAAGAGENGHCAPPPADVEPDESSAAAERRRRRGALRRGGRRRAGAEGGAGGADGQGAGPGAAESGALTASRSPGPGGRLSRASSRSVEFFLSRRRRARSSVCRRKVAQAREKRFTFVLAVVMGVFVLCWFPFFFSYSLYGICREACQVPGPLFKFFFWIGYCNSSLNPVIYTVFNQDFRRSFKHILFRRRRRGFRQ

[7] = blockers of RIG-like receptor reporter activation – cell-based, Sendai virus stimulus, luciferase, 10K MLSCN set, TLR/RLR signaling modifier project, primary screen (AID 602276;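 active = inhibition at or above 50% at 10 µM; inactive = inhibition below 50%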;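 also: firefly luciferase from ISG56 promoter only with Renilla not read in this screen; 0% = Sendai virus plus DMSO and 100% = medium plus DMSO without virus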); conditions: HEK293 RL24 IRF3 luciferase reporter, at 10 µM, stronger effect = higher value
[8] = TLR3 IRF3 reporter activation blockers – cell-based, poly I:C stimulus, luciferase, 10K MLSCN set, primary screen (AID 602277;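 active = inhibition of the reporter signal at or above 50%; inactive = inhibition below 50%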); conditions: HEK293-TLR3 RL24 IRF3 luciferase reporter, at 10 µM, stronger effect = higher value

| Compound | cell count [1] | inhibition [1] | inhibition of aggregation [2] | nuclei count [2] | inhibition [3] | nuclei count [3] | fluorescence slope [4] | NADPH fluorescence slope [5] | slope [6] | inhibition [7] | inhibition [8] |
| --- | --- | --- | --- | --- | --- | --- | --- | --- | --- | --- | --- |
| C/C=C/c1ccc(OCCn2cncn2)c(OC)c1 | 746 | -6.6% (inactive) | -27.6% (inactive) | 132% | -73.8% (inactive) | 120% | -0.519 (inactive) | 3.6e-05 (inactive) | 0.00659 (inactive) | -19.9% (inactive) | 2% (inactive) |
| CC(C)(Oc1ccc(Cl)cc1)C(=O)NCc1ccncc1 | 419 | 5.2% (inactive) | -21% (inactive) | 96.4% | -85.3% (inactive) | 113% | -0.297 (inactive) | -5.5e-05 (inactive) | 0.00503 (inactive) | 11.3% (inactive) | 12.2% (inactive) |
| CCOC(=O)Cn1nnc(-c2ccc(SC)cc2)n1 | 729 | -6.9% (inactive) | -11.1% (inactive) | 102% | -69.2% (inactive) | 116% | -0.329 (inactive) | -6.5e-05 (inactive) | 0.00483 (inactive) | 11.7% (inactive) | 16.7% (inactive) |
| CCOC(=O)Cn1c2c(c(=N)c3ccccc31)CCC2 | 565 | -7.1% (inactive) | -0.7% (inactive) | 106% | 2% (inactive) | 103% | -0.623 (inactive) | -3.1e-05 (inactive) | 0.00442 (inactive) | 16% (inactive) | 20.3% (inactive) |
| Cc1cccc(NC(=O)C2CCCN2C(=O)OCC(C)C)c1C (stereo not drawn) | 728 | -6.9% (inactive) | -27.8% (inactive) | 109% | -120% (inactive) | 119% | -0.322 (inactive) | -6.4e-05 (inactive) | 0.00484 (inactive) | 5.88% (inactive) | 14.1% (inactive) |
| CCc1nnc(NC(=O)c2ccc(COc3ccccc3)o2)s1 | 736 | -49% (inactive) | -1.8% (inactive) | 101% | -18.9% (inactive) | 102% | -0.519 (inactive) | -2.5e-05 (inactive) | 0.00512 (inactive) | -7.49% (inactive) | 3.46% (inactive) |
| COCCCn1nnnc1SCC(=O)Nc1nc(C)c(C)s1 | 435 | -5.5% (inactive) | 14.2% (inactive) | 58.2% | -133% (inactive) | 104% | -0.499 (inactive) | -5.5e-05 (inactive) | 0.00473 (inactive) | 2.9% (inactive) | 9.02% (inactive) |
| CCN1CCN(S(=O)(=O)Cc2ccccc2)CC1 | 426 | -2.4% (inactive) | 23.9% (inactive) | 32.2% | -78.4% (inactive) | 106% | -0.607 (inactive) | -2.9e-05 (inactive) | 0.00543 (inactive) | -13.3% (inactive) | -9.78% (inactive) |
| O=C(NCc1cccs1)C1CC(=O)N(c2ccccc2)C1 (stereo not drawn) | 345 | -0.5% (inactive) | 11.8% (inactive) | 98.2% | -28.7% (inactive) | 84% | -0.625 (inactive) | 3.2e-06 (inactive) | 0.00459 (inactive) | 2.75% (inactive) | 4.93% (inactive) |
| COCCNC(=O)C(c1ccncc1)N(C(=O)Cn1nnc2ccccc21)c1ccc(OC)cc1 (stereo not drawn) | 679 | 8.2% (inactive) | -3.2% (inactive) | 100% | 8.4% (inactive) | 99.8% | -0.481 (inactive) | -4.3e-05 (inactive) | 0.00706 (inactive) | -0.74% (inactive) | 25.1% (inactive) |
| O=C(NC1CCCC1)C1CCCN(S(=O)(=O)c2cccc3cccnc23)C1 (stereo not drawn) | 617 | 6.6% (inactive) | 3.4% (inactive) | 107% | -68.3% (inactive) | 132% | -0.594 (inactive) | -3.8e-05 (inactive) | 0.00653 (inactive) | -0.271% (inactive) | 28.5% (inactive) |
| CC1Cc2ccccc2N1C(=O)C12CCC(C)(C(=O)C1)C2(C)C (stereo not drawn) | 387 | -1.6% (inactive) | -6.9% (inactive) | 99.5% | -141% (inactive) | 116% | -0.544 (inactive) | -7.5e-05 (inactive) | 0.00468 (inactive) | -4.72% (inactive) | 1.25% (inactive) |
| CCCC(=O)Nc1cc(C)c2c(=O)oc3ccccc3c2n1 | 627 | -24.4% (inactive) | -6.5% (inactive) | 97.4% | -37.2% (inactive) | 121% | -0.447 (inactive) | -7.8e-05 (inactive) | 0.0057 (inactive) | -9.8% (inactive) | -24.7% (inactive) |
| CN(C1CCS(=O)(=O)C1)S(=O)C12CC3CC(CC(C3)C1)C2 (stereo not drawn) | 150 | 23.1% (inactive) | -16% (inactive) | 98% | 1.8% (inactive) | 95.7% | -0.533 (inactive) | -3.6e-05 (inactive) | 0.00528 (inactive) | -4.43% (inactive) | 99.5% (active) |
| CCOC(=O)CNC(=O)CSc1ncnc2c1cnn2Cc1ccccc1 | 597 | 12.6% (inactive) | -12.1% (inactive) | 103% | -157% (inactive) | 134% | -0.374 (inactive) | -0.000157 (inactive) | 0.0067 (inactive) | 2.57% (inactive) | 24.8% (inactive) |
| Cc1nnc2ccc(N3CCN(c4cccc(C(F)(F)F)c4)CC3)nn12 | 596 | 5.5% (inactive) | -64.5% (inactive) | 32.1% | -68.3% (inactive) | 134% | -0.505 (inactive) | -1.3e-05 (inactive) | 0.00619 (inactive) | 3.49% (inactive) | 11.9% (inactive) |
| O=c1c2[nH]c3ccccc3c2ncn1CCCn1ccnc1 | 717 | -0.2% (inactive) | -4.9% (inactive) | 99.9% | -21.4% (inactive) | 111% | -0.42 (inactive) | 3.1e-06 (inactive) | 0.00409 (inactive) | 26.3% (inactive) | 50.7% (active) |
| CSCCC(NC(=O)c1occc1C)C(=O)O (stereo not drawn) | 361 | 4% (inactive) | -17.4% (inactive) | 108% | -91.1% (inactive) | 149% | -0.351 (inactive) | -6.3e-05 (inactive) | 0.00359 (inactive) | 7.31% (inactive) | 21.8% (inactive) |
| O=C(OCn1nnc2ccccc2c1=O)c1cc2ccccc2o1 | 544 | -3.9% (inactive) | 19.5% (inactive) | 76.7% | -10.4% (inactive) | 90.4% | -0.447 (inactive) | -3.1e-05 (inactive) | 0.00552 (inactive) | -2.91% (inactive) | 27.7% (inactive) |
| COc1ccc(-c2noc(CN(C(=O)C(C)(C)C)C(C)C)n2)cc1 | 420 | 5% (inactive) | 10.8% (inactive) | 93% | -73% (inactive) | 117% | -0.43 (inactive) | -5.1e-05 (inactive) | 0.00416 (inactive) | -16.3% (inactive) | -34% (inactive) |
| CCOC(=O)CC(=O)Nc1c(C)cc(C)cc1C | 270 | 7.5% (inactive) | 12.8% (inactive) | 87.4% | 6.5% (inactive) | 105% | -0.416 (inactive) | 6.4e-05 (inactive) | 0.00527 (inactive) | -9.54% (inactive) | 2.4% (inactive) |
| CC1=C(C(=O)Nc2cccnc2)C(c2ccc(C(C)C)cc2)n2ncnc2N1 (stereo not drawn) | 712 | -12.8% (inactive) | -16.2% (inactive) | 118% | -56% (inactive) | 120% | -0.4 (inactive) | 5.8e-05 (inactive) | 0.00428 (inactive) | 1.35% (inactive) | 20% (inactive) |
| Cc1ccc(-c2nnn(CC(=O)N(Cc3cccs3)C(C(=O)NC(C)(C)C)c3ccc(C)o3)n2)o1 (stereo not drawn) | 675 | -4% (inactive) | -2.3% (inactive) | 136% | -20.1% (inactive) | 137% | -0.361 (inactive) | -2.9e-05 (inactive) | 0.00454 (inactive) | 16.3% (inactive) | 20.6% (inactive) |
| CCOCCCNC(=O)C1CCN(S(=O)(=O)c2c(C)noc2/C=C\c2ccc(OC)cc2)CC1 | 345 | 1.2% (inactive) | 32.8% (inactive) | 99.9% | -122% (inactive) | 114% | -0.36 (inactive) | 3.9e-05 (inactive) | 0.00493 (inactive) | -4.28% (inactive) | 0.813% (inactive) |
| CCOc1cc(C2NC(=O)NC(O)(C(F)(F)F)C2C(=O)c2ccccc2)ccc1OC (stereo not drawn) | 383 | 6.8% (inactive) | 4.9% (inactive) | 86.1% | -51% (inactive) | 121% | -0.378 (inactive) | 3.5e-05 (inactive) | 0.00542 (inactive) | 5.58% (inactive) | 11.7% (inactive) |
| CCc1c(C)n([O-])c2c([n+]1=O)CCC2 | 369 | 2.8% (inactive) | -1.6% (inactive) | 106% | 3.1% (inactive) | 111% | -0.51 (inactive) | -1.5e-05 (inactive) | 0.00618 (inactive) | -11.4% (inactive) | 7.02% (inactive) |
| c1ccc(Nc2ccccc2Nc2ccccn2)nc1 | 306 | 4.4% (inactive) | 21.6% (inactive) | 88.1% | 8.5% (inactive) | 90.5% | -0.379 (inactive) | -5.3e-06 (inactive) | 0.00758 (inactive) | 13% (inactive) | 25% (inactive) |
| CN1CCCN(CC(O)COCc2cccs2)CC1 (stereo not drawn) | 489 | -6.7% (inactive) | -19.8% (inactive) | 108% | -66% (inactive) | 153% | -0.489 (inactive) | -3.2e-05 (inactive) | 0.00614 (inactive) | -7.31% (inactive) | 24.2% (inactive) |
